Source: PubChem BioAssay
UHRF1 MBD2 ctr: UHRF1 methylated DNA binding inhibitors, primary screen, counter-screen for MBD2 inhibitor project, biochemical, TR-FRET, human UHRF1, single concentration | E3 ubiquitin-protein ligase UHRF1 (Homo sapiens), Q96T88 | UHRF1 binding to methylated oligo | inhibition, % at 4.4 µM | hit rate 0.75% among 370,000; in the data active means inhibition above about 21%;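 further: UHRF1 SRA domain binding a hemimethylated CpG hairpin DNA probe; 0% = median of test compound wells and 100% = reference inhibitor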
Target sequence (Q96T88 whole entry, looked up, the tested form may be a part): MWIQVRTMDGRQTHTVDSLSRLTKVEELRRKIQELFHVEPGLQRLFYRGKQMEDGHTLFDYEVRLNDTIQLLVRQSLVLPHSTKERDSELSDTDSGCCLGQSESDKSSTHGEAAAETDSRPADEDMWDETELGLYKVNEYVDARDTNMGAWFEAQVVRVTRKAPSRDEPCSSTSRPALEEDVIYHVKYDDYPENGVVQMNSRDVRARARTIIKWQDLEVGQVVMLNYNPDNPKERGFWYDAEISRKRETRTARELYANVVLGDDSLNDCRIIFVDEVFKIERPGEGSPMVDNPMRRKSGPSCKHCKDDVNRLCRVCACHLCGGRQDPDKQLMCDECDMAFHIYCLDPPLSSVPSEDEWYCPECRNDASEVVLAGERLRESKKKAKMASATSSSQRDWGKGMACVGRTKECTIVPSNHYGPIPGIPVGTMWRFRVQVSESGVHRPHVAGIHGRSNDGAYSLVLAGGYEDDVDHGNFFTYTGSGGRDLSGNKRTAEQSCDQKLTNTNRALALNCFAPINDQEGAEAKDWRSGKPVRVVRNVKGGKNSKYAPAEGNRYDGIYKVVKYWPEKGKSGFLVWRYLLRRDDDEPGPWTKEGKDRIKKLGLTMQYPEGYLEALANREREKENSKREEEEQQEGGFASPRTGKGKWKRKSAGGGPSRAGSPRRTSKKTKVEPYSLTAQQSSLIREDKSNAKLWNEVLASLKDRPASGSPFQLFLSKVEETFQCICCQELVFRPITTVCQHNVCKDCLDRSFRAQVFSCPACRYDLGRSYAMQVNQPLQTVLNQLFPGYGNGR
Casp6 inh: human caspase-6 inhibitors, primary screen, biochemical, VEID-R110 fluorescence, single point, set 2 | P55212 | purified caspase-6, Z-VEID-R110 cleavage fluorescence | inhibition, % at 12.5 µM | hit rate 0.53% among 350,000;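 active means mean inhibition across replicates at least about 35%, with every replicate also reaching that limit, limit read from the data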;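 further: 0% = median of neutral control wells and 100% = no fluorescence left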
LEDGF integ inh: blockers of LEDGF/p75-dependent integrase strand transfer – biochemical, TR-FRET, high throughput, primary screen. hit rate 0.64% among 370,000. AID 743269, 2014. HIV-1 integrase (with human LEDGF/p75). inhibition, % at 3.7 µM. TR-FRET IN-LEDGF/p75 DNA integration, Eu/Cy5;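 active means inhibition above the screen-wide mean plus 3 SD, cut at about 13% in these data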;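 further: signal is the Cy5 over europium emission ratio at 671 and 618 nm; 0% = plate median of compound wells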
MBD2 inh: inhibitors of MBD2 binding to methylated DNA, primary screen, biochemical, TR-FRET, DNA-binding domain, human | inhibition, % at 4.4 µM | hit rate 0.31% among 370,000 | MBD2 binding to methylated oligonucleotide; in the data active means inhibition above about 13%
The depositor's hits bear a star; / = no result given. In the library only some 1.4% were active in any assay of this set; here they are far more common.

SMILES | UHRF1 MBD2 ctr | Casp6 inh | LEDGF integ inh | MBD2 inh
Cc1ccc2nc(-c3ccc(Cl)cc3)c(Cc3ccsc3)n2c1 | 15 | 0 | -1 | -2
O=C(Nc1sc2c(c1C(=O)O)CCC2)C(=O)N1CCOCC1 | 15 | 37* | 6 | 3
CCOC(=O)Cc1nnc(NC(=O)C(CC)Sc2nc(C)cc(=O)[nH]2)s1 (configuration not stated) | -3 | 43* | -1 | 4
O=C(Nc1sc2c(c1C(=O)O)CCCC2)C(=O)N1CCOCC1 | 1 | 14 | -1 | 2
CCCC(=O)NC1=C(Cl)C(=O)c2ccccc2C1=O | -9 | 27 | 4 | -14
O=C(Nc1ccccn1)c1ccc2c(=O)n3c(nc2c1)CCCCC3 | 21* | 10 | 9 | 10
C[C@@H]1CN([C@H](C)CO)C(=O)c2cc(NC(=O)Nc3ccc4c(c3)OCO4)ccc2O[C@H]1CN(C)Cc1ccc(C(F)(F)F)cc1 | / | 1 | / | /
O=C(Nc1ccc(C(F)(F)F)cc1)c1ccc2nc[nH]c2c1 | 3 | 8 | -2 | 0
CC(NC(=S)Nc1ccc([N+](=O)[O-])cc1)c1ccncc1 (configuration not stated) | 46* | -5 | -6 | 2
CC(C)C(NC(=O)C1CCCCC1)C(=O)NCCc1ccccc1 (configuration not stated) | 21* | 1 | -1 | 6
OCc1ccccc1-c1nc(NCc2ccccc2)nc2ccsc12 | -1 | 42* | 0 | 1
O=C(O)c1cccc(Nc2nc(N3CCOCC3)nc(N3CCOCC3)n2)c1 | -1 | / | 1 | 0
S=c1[nH]nc(-c2cccnc2)n1/N=C/C=C/c1ccco1 | 0 | 39* | 0 | -1
Cn1c(Cc2cccs2)nnc1SCC(=O)N1CCCc2ccccc21 | 3 | / | 3 | 3
C[C@@H]1CN([C@H](C)CO)C(=O)c2cccc(NS(C)(=O)=O)c2O[C@@H]1CN(C)Cc1ccncc1 | / | 1 | / | /
Cc1oc2c(c(C)cc3oc(=O)c(CC(=O)NCC(=O)NCC(=O)NCC(C)O)c(C)c32)c1C (configuration not stated) | 65* | -1 | -5 | -8
O=S(=O)(c1ccc(N2CCOCC2)cc1)N1CCOCC1 | 0 | / | -3 | 2
CC(=O)N(C)C[C@H]1Oc2ncc(C#Cc3ccccc3F)cc2C(=O)N([C@@H](C)CO)C[C@H]1C | / | -6 | / | /
O=C(c1cc2nc(-c3ccco3)cc(C(F)(F)F)n2n1)N1CCCCCC1 | 0 | 1 | -1 | -3
C[C@@H]1CCCCO[C@@H](CN(C)C(=O)c2ccncc2)[C@H](C)CN([C@@H](C)CO)C(=O)c2cc(NC(=O)C3CCCCC3)ccc2O1 | / | -1 | / | /
O=C(CN1C(=O)NC(c2ccccc2)(c2ccccc2)C1=O)Nc1ccc(N2CCOCC2)cc1 | 0 | 1 | 2 | 2
CCCCn1c(NC(=O)c2ccco2)c(S(=O)(=O)c2ccc(C)cc2)c2nc3ccccc3nc21 | -5 | 15 | 10 | -13
CCNS(=O)(=O)c1ccc(NC(=O)Nc2ccccc2OC)cc1 | 23* | / | 6 | 6
CCc1ccc2nc(Nc3ccc(OC)cc3OC)c(C#N)cc2c1 | 22* | / | 11 | 3
CC(CNC(=O)CCc1nnc(CCC2CCCCC2)o1)c1ccccc1 (configuration not stated) | 33* | 2 | -1 | 0
CCOc1cc(C2C(C#N)=C(N)Oc3n[nH]c(CC)c32)ccc1OCCN1CCOCC1 (configuration not stated) | 22* | / | -1 | 5
Cc1ccc(C(C(=O)NCc2ccc(F)cc2)N(CCCO)C(=O)C2COc3ccccc3O2)o1 (configuration not stated) | 23* | 2 | 1 | 5
CC(Sc1nc2cc([N+](=O)[O-])ccc2n1-c1cccc(C(F)(F)F)c1)C(=O)NC(N)=O (configuration not stated) | 95* | 5 | 2 | 3
Cc1noc(C)c1NC(=O)Nc1ccc2c(c1)C(=O)N([C@H](C)CO)C[C@@H](C)[C@H](CN(C)S(=O)(=O)c1c(C)noc1C)OCCCC[C@@H](C)O2 | / | 2 | / | /
CCOC(=O)C1CCCN(Cc2c(C(=O)N3CCOCC3)nc3ccccn23)C1 (configuration not stated) | 2 | -3 | 1 | 1
